Inconclusive results are not listed. Activity calls are given as the source filed them. Calls come from the whole dose curve; as a rule, active = well fitted curve in the direction sought with a large enough effect; inconclusive = small, poorly fitted or top-dose-only effect, or another doubt; inactive = no such curve, though single readings can be large; an effect the other way counts as inactive or inconclusive. Non-standard residues stand in square brackets, D forms with d. Residues, ends and D or L forms follow the SMILES beside them. *: point of attachment. Nva = CCC[C@H](N)C(=O)O; Cbz = O=C(OCc1ccccc1)*
Columns and labels:
[1] = Quantitative High-Throughput drug screen in 47 multiple myeloma cell lines against the NCATS MIPE library collection: KMM1_JCRB cell viability assay (AID 1918960); note: nearly all actives have a fitted effect of over 30% in size
Method in brief: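 500 cells/well; MIPE 4.0 library pinned in; 48 h, 37 °C, 5% CO2; CellTiter-Glo ATP luminescence. Controls: DMSO = 100% viability, medium only = 0%.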

[2] = Quantitative High-Throughput drug screen in 47 multiple myeloma cell lines against the NCATS MIPE library collection: Karpas417_ECACC cell viability assay (AID 1918961); settings: Karpas417 myeloma viability, CellTiter-Glo ATP luminescence, 48 h; viability (% of DMSO): at 45.8 µM (top of the series)
Method in brief: (§1)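 CellTiter-Glo luminescence (ATP) after 48 h compound exposure, 37C/5% CO2; 500 cells/well; MIPE 4.0 approved/investigational drugs pinned in; DMSO = 100%, media only = 0% viability.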

[3] = Quantitative High-Throughput drug screen in 47 multiple myeloma cell lines against the NCATS MIPE library collection: KHM11_PLB cell viability assay (AID 1918962); note: nearly all actives have a fitted effect of over 35% in size
Method in brief: (§2)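 Steps: seed 500 cells per well; pin-transfer MIPE 4.0 library; incubate 48 h at 37C, 5% CO2, humidified; add CellTiter-Glo, 5 min room temperature; read luminescence.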

[4] = Quantitative High-Throughput drug screen in 47 multiple myeloma cell lines against the NCATS MIPE library collection: JIM3_ECACC cell viability assay (AID 1918963; note: nearly all actives have a fitted effect of over 35% in size)
Method in brief: as §2

[5] = Quantitative High-Throughput drug screen in 47 multiple myeloma cell lines against the NCATS MIPE library collection: JIM1_ECACC cell viability assay (AID 1918964)
Method in brief: (§3)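 qHTS of the MIPE 4.0 collection: 500 myeloma cells/well, 48 h drug exposure at 37C in 5% CO2, then CellTiter-Glo for 5 min at room temperature before luminescence reading.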

[6] = Quantitative High-Throughput drug screen in 47 multiple myeloma cell lines against the NCATS MIPE library collection: INA6_PLB cell viability assay (AID 1918965; note: nearly all actives have a fitted effect of over 55% in size)
Method in brief: as §1

[7] = Quantitative High-Throughput drug screen in 47 multiple myeloma cell lines against the NCATS MIPE library collection: JJN3_DSMZ cell viability assay (AID 1918966; note: nearly all actives have a fitted effect of over 50% in size)
Method in brief: as §3

[8] = Quantitative High-Throughput drug screen in 47 multiple myeloma cell lines against the NCATS MIPE library collection: H1112_PLB cell viability assay (AID 1918967; note: nearly all actives have a fitted effect of over 30% in size)
Method in brief: as §3

[9] = Quantitative High-Throughput drug screen in 47 multiple myeloma cell lines against the NCATS MIPE library collection: Karpas25_ECACC cell viability assay (AID 1918968; note: nearly all actives have a fitted effect of over 35% in size)
Method in brief: as §3

[10] = Quantitative High-Throughput drug screen in 47 multiple myeloma cell lines against the NCATS MIPE library collection: KMS27_JCRB cell viability assay (AID 1918970); settings: KMS27 myeloma cells, CellTiter-Glo ATP viability, 48 h; viability (% of DMSO): at 45.8 µM (top of the series); note: nearly all actives have a fitted effect of over 30% in size
Method in brief: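 KMS27_JCRB myeloma cells, 500 per well, exposed 48 h at 37 C, 5% CO2 to MIPE 4.0 compounds. Viability from ATP by CellTiter-Glo luminescence, normalized to DMSO (100%) and medium-only (0%) wells.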
Potency is the fitted concentration of half-maximal effect.

| SMILES | Potency [1] | Potency [2] | Potency [3] | Potency [4] | Potency [5] | Potency [6] | Potency [7] | Potency [8] | Potency [9] | Potency [10] |
| --- | --- | --- | --- | --- | --- | --- | --- | --- | --- | --- |
| CCC[C@@H](C=O)NC(=O)[C@H](CC(C)C)NC(=O)[C@H](CC(C)C)NC(=O)OCc1ccccc1 (Cbz-Leu-Leu-[Nva]-aldehyde) | 235 nM (active) | 296 nM (active) | 469 nM (active) | 935 nM (active) | 372 nM (active) | 235 nM (active) | 1180 nM (active) | 418 nM (active) | 296 nM (active) | 332 nM (active) |
| CCOC(=O)C=C[C@H](C[C@@H]1CCNC1=O)NC(=O)[C@@H](CC(=O)[C@@H](NC(=O)c1cc(C)on1)C(C)C)Cc1ccc(F)cc1 | inactive | inactive |  | inactive |  |  | inactive | inactive | inactive | inactive |
| O=C(Nc1nnc(-c2ccco2)o1)c1cc(-c2ccccc2)nc2ccccc12 | 14800 nM (active) | 23500 nM (active) |  | 18700 nM (active) | 18700 nM (active) | 16600 nM (active) | 20900 nM (active) | 18700 nM (active) | 18700 nM (active) | 16600 nM (active) |
| C=CC(=O)N1CCc2ccc(-n3c(=O)ccc4cnc5ccc(-c6cnn(C)c6)cc5c43)cc21 | 833 nM (active) | 935 nM (active) | 526 nM (active) |  | 1870 nM (active) | 235 nM (active) |  | 1050 nM (active) | 590 nM (active) | 2960 nM (active) |
| O=C1NC(O)CCN1[C@@H]1O[C@H](CO)[C@H](O)[C@H]1O (stereo not given in full) | inactive | inactive | inactive | inactive |  |  |  | inactive | inactive | inactive |
| CC1(C)[C@H](O[C@H]2O[C@H](C(=O)O)[C@@H](O)[C@H](O)[C@H]2O[C@@H]2O[C@H](C(=O)O)[C@@H](O)[C@H](O)[C@H]2O)CC[C@@]2(C)[C@H]1CC[C@]1(C)[C@H]2C(=O)C=C2[C@H]3C[C@@](C)(C(=O)O)CC[C@]3(C)CC[C@]21C | inactive | inactive |  |  |  |  |  | inactive | inactive | inactive |
| CCN(CC)CCNC(=O)c1c(C)[nH]c(C=C2C(=O)Nc3ccc(F)cc32)c1C | 3820 nM (active) | 136 nM (active) | 1080 nM (active) |  | 481 nM (active) | 1210 nM (active) | 6050 nM (active) | 6790 nM (active) | 1360 nM (active) | 1360 nM (active) |
| Cc1[nH]c(C=C2C(=O)Nc3ccccc32)c(C)c1CCC(=O)O | 13200 nM (active) | 23500 nM (active) |  |  | 2960 nM (active) | 3720 nM (active) |  | 4180 nM (active) | 10500 nM (active) | 5900 nM (active) |
| NC(=O)c1ncn([C@@H]2O[C@H](CO)[C@@H](O)[C@@H]2O)c1N | inactive | inactive |  | inactive |  |  |  | inactive |  | inactive |
| CC(C)Oc1ccc(C(=O)N[C@H](CNC(=O)CN(C)C)Cc2ccc(-c3cn4cccc([C@H](C)O)c4n3)cc2)cc1Cl | 209 nM (active) | inactive |  | 209 nM (active) |  | 74.3 nM (active) |  |  | 132 nM (active) | 833 nM (active) |
| NC(=O)N1CCC(CC(=O)N2CCC([C@H]3c4ncc(Br)cc4CCc4cc(Cl)cc(Br)c43)CC2)CC1 | 18700 nM (active) | 10500 nM (active) | 37.2 nM (active) |  | 5900 nM (active) | 7430 nM (active) | 16600 nM (active) | 10500 nM (active) | 14800 nM (active) |  |
| CCC[C@H]1C[C@H](C(=O)N[C@@H]([C@@H]2O[C@@H](SC)[C@@H](O)[C@@H](O)[C@@H]2O)[C@H](C)Cl)N(C)C1 | inactive | 9.3 nM (active) | inactive | inactive |  |  |  | inactive | inactive | inactive |
| CC(C=CC=C(C)C=CC1=C(C)CCCC1(C)C)=CC=CC=C(C)C=CC=C(C)C=CC1=C(C)CCCC1(C)C | inactive | 9350 nM (active) |  | inactive |  |  | 14800 nM (active) |  | 16600 nM (active) | 11800 nM (active) |
| CCCCCCCCc1ccc(CCC(N)(CO)CO)cc1 | 6620 nM (active) | 6620 nM (active) | 8330 nM (active) |  | 5900 nM (active) | 8330 nM (active) |  | 18700 nM (active) | 5900 nM (active) | 6620 nM (active) |
| COc1cccc2c1C(=O)c1c(O)c3c(c(O)c1C2=O)C[C@@](O)(C(=O)CO)C[C@H]3O[C@H]1C[C@H](N)[C@H](O)[C@H](C)O1 | 1870 nM (active) | 1320 nM (active) | 332 nM (active) |  | 1050 nM (active) | 118 nM (active) | 132 nM (active) | 372 nM (active) | 118 nM (active) | 743 nM (active) |
| O=C1CSC(=O)N1C(CCc1ccncc1)COc1ccc(-c2cccc([N+](=O)[O-])c2)cc1 (stereo not given) | inactive | 46.9 nM (active) | 10500 nM (active) |  | inactive | 5900 nM (active) | 18700 nM (active) | 7430 nM (active) | 2640 nM (active) | inactive |
